# Assay results reported in article PMC7862700, “An all-to-all approach to the identification of sequence-specific readers for epigenetic DNA modifications on cytosine”.
# Tests used:
# Experiment in all cases: DAPPL (digital affinity profiling via proximity ligation, sequencing); 10 mM Tris-HCl pH 7.5, 50 mM NaCl, 1 mM DTT, 4% glycerol, room temperature, 30 min; GST-TFs on glutathione beads, 16-mer random dsDNA library, 0.1% formaldehyde crosslink after washing; high values mean tight binding
# ELK1 = molecular target: T1, ELK1 (Homo sapiens, UniProt P19419 1-428); settings: protein: recombinant; tags: N-terminal GST; dsDNA, one strand shown
# T1 sequence: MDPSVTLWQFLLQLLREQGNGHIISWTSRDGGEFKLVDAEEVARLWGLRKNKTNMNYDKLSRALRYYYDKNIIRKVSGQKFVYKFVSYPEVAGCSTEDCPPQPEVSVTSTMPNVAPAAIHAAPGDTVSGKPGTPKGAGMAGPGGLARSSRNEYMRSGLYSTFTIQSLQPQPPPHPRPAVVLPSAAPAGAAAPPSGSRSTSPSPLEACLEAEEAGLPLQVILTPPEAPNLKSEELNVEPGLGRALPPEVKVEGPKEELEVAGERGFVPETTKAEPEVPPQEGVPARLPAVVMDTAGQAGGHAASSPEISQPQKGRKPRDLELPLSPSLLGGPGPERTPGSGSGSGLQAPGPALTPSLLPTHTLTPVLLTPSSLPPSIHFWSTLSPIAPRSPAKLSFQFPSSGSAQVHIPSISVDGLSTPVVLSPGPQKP
# Summary of the method: (§1)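 Binding signal is each hexamer's read frequency for a factor divided by its frequency in the tag-only sample. The factors were GST-fused human transcription factors from yeast, captured on glutathione beads, DNA-barcoded and pooled with that sample. Pools were incubated with 200 nmole of a random double-stranded 16-mer DNA library in Tris/NaCl/DTT/glycerol buffer at room temperature for 30 min, then washed, crosslinked with 0.1% formaldehyde, proximity-ligated with BsaI/T4 ligase (1 h, 37 °C), PCR-amplified and sequenced on an Illumina NextSeq500.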
# GABPA = molecular target: T2, GABPA (Homo sapiens, UniProt Q06546 1-454); settings: protein: recombinant; tags: N-terminal GST; dsDNA, one strand shown
# T2 sequence: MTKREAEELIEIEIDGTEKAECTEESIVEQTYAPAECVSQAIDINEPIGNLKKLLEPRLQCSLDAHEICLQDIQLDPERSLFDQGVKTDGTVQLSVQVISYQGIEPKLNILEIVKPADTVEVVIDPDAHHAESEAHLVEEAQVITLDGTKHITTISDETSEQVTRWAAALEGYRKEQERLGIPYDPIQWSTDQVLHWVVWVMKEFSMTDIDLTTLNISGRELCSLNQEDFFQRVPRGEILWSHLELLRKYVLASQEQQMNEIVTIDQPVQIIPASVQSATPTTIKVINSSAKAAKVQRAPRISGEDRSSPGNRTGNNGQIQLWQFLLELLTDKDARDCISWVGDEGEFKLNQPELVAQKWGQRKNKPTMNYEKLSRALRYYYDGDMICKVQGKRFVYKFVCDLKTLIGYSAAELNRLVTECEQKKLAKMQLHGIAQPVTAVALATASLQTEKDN
# Summary of the method: as §1
# ERG = molecular target: T3, ERG (Homo sapiens, UniProt P11308 1-479); settings: protein: recombinant; tags: N-terminal GST; dsDNA, one strand shown
# T3 sequence: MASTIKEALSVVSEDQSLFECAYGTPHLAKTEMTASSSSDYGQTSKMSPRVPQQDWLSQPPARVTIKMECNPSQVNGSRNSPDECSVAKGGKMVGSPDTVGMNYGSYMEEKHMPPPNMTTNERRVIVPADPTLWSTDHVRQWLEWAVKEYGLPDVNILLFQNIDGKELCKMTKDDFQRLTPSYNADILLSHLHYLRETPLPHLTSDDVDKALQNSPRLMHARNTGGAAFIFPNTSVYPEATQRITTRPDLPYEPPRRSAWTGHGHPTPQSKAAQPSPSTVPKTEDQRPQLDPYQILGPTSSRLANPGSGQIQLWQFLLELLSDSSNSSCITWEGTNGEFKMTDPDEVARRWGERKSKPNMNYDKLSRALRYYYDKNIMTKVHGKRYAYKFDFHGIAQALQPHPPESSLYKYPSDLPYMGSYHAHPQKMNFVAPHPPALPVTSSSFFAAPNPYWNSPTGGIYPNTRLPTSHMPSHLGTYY
# Summary of the method: as §1
# ELF1 = ELF1 (Homo sapiens, UniProt P32519 1-619); settings: protein: recombinant; tags: N-terminal GST; dsDNA, one strand shown
# ELF1, sequence (P32519 whole entry): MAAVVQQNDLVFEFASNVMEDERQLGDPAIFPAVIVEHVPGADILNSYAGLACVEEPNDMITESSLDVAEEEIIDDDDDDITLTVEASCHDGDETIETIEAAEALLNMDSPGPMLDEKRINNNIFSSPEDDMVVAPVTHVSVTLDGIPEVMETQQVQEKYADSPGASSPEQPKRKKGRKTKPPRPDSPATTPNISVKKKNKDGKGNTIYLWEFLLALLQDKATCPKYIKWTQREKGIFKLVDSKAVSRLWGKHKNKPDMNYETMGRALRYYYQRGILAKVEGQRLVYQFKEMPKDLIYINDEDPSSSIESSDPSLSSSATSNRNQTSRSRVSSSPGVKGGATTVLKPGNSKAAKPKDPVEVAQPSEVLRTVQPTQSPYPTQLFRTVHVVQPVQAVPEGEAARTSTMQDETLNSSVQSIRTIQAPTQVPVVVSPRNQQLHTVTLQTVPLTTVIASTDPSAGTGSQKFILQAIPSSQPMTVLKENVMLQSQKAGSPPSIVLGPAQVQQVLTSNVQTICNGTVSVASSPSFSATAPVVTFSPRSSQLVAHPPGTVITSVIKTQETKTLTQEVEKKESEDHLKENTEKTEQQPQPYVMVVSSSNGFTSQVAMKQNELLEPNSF
# Summary of the method: as §1
# EHF = molecular target: T4, EHF (Homo sapiens, UniProt Q9NZC4 1-300); settings: protein: recombinant; tags: N-terminal GST; dsDNA, one strand shown
# T4 sequence: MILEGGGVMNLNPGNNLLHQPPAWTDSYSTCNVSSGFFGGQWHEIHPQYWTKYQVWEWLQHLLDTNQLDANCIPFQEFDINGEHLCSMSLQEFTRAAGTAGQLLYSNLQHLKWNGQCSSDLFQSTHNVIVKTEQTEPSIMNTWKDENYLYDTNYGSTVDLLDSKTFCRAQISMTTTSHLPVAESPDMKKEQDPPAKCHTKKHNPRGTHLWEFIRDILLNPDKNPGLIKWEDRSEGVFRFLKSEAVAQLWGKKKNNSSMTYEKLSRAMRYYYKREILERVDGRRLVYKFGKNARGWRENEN
# Summary of the method: as §1
# SPIB = SPIB (Homo sapiens, UniProt Q01892 1-262); settings: protein: recombinant; tags: N-terminal GST; dsDNA, one strand shown
# SPIB, sequence (Q01892 whole entry): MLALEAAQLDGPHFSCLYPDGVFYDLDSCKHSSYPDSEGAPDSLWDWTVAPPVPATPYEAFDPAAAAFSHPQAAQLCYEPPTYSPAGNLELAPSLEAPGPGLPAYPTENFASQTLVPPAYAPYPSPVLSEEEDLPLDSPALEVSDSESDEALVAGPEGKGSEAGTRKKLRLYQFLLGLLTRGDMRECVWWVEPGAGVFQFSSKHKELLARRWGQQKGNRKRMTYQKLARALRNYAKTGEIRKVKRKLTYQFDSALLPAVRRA
# Summary of the method: as §1
# HSF1 = HSF1 (Homo sapiens, UniProt Q00613 1-529); settings: protein: recombinant; tags: N-terminal GST; chain copies: 3; dsDNA, one strand shown
# HSF1, sequence (Q00613 whole entry): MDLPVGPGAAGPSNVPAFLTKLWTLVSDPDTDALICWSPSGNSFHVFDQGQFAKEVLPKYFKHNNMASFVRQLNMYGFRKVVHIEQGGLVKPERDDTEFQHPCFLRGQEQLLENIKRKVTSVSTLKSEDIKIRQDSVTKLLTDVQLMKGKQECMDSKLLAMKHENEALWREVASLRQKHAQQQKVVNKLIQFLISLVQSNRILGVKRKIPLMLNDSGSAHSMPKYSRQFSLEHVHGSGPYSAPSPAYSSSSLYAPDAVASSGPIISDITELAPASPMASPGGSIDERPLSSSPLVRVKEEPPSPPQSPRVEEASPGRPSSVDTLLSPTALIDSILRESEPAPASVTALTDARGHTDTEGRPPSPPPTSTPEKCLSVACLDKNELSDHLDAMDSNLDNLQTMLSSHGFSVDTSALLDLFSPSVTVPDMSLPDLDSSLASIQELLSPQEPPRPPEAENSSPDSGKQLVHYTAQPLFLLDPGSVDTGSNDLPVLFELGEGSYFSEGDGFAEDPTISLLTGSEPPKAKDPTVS
# Summary of the method: as §1
# ELF4 = ELF4 (Homo sapiens, UniProt Q99607 1-663); settings: protein: recombinant; tags: N-terminal GST; dsDNA, one strand shown
# ELF4, sequence (Q99607 whole entry): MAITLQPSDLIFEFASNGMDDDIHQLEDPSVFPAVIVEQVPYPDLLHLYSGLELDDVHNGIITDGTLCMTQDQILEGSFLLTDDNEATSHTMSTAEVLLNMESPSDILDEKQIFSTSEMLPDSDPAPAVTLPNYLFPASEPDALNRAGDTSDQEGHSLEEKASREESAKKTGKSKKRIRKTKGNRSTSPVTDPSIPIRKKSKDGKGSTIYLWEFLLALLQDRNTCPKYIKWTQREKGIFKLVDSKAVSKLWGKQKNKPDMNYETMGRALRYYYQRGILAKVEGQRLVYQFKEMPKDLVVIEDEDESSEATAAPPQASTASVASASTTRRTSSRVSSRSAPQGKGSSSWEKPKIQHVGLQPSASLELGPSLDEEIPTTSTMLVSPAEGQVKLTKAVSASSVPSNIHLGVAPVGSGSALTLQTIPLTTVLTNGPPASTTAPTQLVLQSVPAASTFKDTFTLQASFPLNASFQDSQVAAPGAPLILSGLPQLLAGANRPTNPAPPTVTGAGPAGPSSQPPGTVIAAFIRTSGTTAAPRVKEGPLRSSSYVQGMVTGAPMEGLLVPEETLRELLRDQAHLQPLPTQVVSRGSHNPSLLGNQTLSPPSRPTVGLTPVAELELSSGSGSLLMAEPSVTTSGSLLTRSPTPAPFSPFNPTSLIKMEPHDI
# Summary of the method: as §1
# ELK4 = molecular target: T5, ELK4 (Homo sapiens, UniProt P28324-2 1-405); settings: protein: recombinant; tags: N-terminal GST; dsDNA, one strand shown
# T5 sequence: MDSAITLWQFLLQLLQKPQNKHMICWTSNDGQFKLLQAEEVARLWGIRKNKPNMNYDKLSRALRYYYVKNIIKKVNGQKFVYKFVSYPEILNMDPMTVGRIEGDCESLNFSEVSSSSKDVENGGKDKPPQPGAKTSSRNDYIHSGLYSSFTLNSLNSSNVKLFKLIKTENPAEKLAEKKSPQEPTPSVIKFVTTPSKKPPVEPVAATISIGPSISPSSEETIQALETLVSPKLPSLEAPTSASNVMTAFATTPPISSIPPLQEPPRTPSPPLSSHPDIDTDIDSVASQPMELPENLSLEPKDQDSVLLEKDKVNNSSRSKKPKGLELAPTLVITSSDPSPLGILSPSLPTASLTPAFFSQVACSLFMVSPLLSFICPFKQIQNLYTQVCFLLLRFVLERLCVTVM
# Summary of the method: as §1
# ELF3 = molecular target: T6, ELF3 (Homo sapiens, UniProt P78545 1-371); settings: protein: recombinant; tags: N-terminal GST; dsDNA, one strand shown
# T6 sequence: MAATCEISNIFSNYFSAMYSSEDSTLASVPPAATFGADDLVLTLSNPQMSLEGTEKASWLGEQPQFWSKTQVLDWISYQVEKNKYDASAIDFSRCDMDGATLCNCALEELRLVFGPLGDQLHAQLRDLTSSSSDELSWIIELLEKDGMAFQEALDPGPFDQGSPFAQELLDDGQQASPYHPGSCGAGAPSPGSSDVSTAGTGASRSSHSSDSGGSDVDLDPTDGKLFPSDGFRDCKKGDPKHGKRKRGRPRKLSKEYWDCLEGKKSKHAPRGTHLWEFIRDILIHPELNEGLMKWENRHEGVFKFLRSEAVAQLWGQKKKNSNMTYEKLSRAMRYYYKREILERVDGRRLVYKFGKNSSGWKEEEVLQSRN
# Summary of the method: as §1
# CRX = CRX (Homo sapiens, UniProt O43186 1-299); settings: protein: recombinant; tags: N-terminal GST; dsDNA, one strand shown
# CRX, sequence (O43186 whole entry): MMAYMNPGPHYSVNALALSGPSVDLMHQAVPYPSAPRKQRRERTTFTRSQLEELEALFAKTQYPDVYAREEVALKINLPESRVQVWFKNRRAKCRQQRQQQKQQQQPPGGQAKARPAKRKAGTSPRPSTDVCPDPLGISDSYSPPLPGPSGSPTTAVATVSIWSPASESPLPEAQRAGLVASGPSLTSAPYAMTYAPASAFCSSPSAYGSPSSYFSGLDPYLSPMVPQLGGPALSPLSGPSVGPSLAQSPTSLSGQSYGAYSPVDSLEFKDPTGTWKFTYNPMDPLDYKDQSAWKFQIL
# Summary of the method: as §1
# ETV1 = ETV1 (Homo sapiens, UniProt P50549 1-477); settings: protein: recombinant; tags: N-terminal GST; dsDNA, one strand shown
# ETV1, sequence (P50549 whole entry): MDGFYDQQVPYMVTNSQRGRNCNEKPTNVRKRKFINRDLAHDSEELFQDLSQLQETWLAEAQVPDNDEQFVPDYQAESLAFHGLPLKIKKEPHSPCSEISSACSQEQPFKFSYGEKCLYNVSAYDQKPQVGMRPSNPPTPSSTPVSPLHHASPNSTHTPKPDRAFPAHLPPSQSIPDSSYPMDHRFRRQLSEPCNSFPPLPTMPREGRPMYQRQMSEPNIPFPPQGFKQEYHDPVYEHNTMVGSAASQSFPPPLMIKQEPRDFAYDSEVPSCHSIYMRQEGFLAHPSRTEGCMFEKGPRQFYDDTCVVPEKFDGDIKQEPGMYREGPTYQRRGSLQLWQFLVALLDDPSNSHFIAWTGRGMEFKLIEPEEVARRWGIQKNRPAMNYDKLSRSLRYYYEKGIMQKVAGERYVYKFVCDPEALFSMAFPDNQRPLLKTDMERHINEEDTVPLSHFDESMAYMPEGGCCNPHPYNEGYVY
# Summary of the method: as §1
# ERF = molecular target: T7, ERF (Homo sapiens, UniProt P50548 1-548); settings: protein: recombinant; tags: N-terminal GST; dsDNA, one strand shown
# T7 sequence: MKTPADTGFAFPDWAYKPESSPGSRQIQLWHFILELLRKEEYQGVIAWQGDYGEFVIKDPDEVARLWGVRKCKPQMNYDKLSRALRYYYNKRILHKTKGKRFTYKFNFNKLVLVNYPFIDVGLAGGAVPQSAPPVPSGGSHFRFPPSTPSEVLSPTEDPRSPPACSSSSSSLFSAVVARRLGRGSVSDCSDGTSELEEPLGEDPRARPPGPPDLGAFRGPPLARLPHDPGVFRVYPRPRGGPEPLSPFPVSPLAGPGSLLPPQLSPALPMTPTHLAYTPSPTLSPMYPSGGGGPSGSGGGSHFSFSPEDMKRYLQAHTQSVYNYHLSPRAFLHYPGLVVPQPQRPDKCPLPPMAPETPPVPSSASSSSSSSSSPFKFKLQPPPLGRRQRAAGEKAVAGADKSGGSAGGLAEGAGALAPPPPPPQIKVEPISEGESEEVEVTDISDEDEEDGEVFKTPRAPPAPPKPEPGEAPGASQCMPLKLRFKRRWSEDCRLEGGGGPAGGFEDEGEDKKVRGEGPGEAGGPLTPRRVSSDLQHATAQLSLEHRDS
# Summary of the method: as §1
# ETV3L = molecular target: T8, ETV3L (Homo sapiens, UniProt Q6ZN32 1-361); settings: protein: recombinant; tags: N-terminal GST; dsDNA, one strand shown
# T8 sequence: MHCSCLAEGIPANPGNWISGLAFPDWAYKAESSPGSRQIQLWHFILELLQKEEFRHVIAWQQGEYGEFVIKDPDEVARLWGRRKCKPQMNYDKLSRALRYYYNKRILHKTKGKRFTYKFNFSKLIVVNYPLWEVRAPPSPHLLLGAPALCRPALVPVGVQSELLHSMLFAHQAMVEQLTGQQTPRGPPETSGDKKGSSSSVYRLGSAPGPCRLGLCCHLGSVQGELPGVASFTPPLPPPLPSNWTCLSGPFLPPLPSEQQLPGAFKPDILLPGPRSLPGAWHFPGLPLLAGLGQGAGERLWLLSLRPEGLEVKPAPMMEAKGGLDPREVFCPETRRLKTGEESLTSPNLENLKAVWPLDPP
# Summary of the method: as §1
# SPDEF = molecular target: T9, SPDEF (Homo sapiens, UniProt O95238 1-335); settings: protein: recombinant; tags: N-terminal GST; dsDNA, one strand shown
# T9 sequence: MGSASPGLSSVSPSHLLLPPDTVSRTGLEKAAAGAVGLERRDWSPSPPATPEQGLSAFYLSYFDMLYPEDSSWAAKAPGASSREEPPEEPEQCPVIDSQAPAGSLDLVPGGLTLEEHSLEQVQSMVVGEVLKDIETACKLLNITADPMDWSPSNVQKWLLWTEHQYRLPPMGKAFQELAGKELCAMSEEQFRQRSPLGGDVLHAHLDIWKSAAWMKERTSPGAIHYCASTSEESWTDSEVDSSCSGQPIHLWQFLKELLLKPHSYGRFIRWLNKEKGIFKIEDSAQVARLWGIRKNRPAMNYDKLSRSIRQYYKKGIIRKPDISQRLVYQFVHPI
# Summary of the method: as §1
# ETV7 = molecular target: T10, ETV7 (Homo sapiens, UniProt Q9Y603 1-341); settings: protein: recombinant; tags: N-terminal GST; dsDNA, one strand shown
# T10 sequence: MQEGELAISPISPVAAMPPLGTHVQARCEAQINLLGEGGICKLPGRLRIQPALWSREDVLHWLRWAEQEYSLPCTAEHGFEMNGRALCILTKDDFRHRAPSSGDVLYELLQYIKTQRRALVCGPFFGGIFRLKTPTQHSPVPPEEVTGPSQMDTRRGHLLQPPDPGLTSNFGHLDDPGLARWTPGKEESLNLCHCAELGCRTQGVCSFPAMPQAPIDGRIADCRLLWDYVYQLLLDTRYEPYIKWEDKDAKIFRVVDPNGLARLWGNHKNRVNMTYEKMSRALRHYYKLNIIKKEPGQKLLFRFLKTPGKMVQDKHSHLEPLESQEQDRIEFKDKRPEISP
# Summary of the method: as §1
# ELF5 = molecular target: T11, ELF5 (Homo sapiens, UniProt Q9UKW6-2 1-255); settings: protein: recombinant; tags: N-terminal GST; dsDNA, one strand shown
# T11 sequence: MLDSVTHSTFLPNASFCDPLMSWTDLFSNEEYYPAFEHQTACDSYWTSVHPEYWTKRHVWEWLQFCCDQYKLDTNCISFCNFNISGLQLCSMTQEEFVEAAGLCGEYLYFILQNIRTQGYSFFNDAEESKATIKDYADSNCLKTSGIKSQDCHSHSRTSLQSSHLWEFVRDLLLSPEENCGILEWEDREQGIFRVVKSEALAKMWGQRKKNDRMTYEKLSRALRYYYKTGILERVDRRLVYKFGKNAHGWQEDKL
# Summary of the method: as §1
# ETV3 = molecular target: T12, ETV3 (Homo sapiens, UniProt P41162-2 1-143); settings: protein: recombinant; tags: N-terminal GST; dsDNA, one strand shown
# T12 sequence: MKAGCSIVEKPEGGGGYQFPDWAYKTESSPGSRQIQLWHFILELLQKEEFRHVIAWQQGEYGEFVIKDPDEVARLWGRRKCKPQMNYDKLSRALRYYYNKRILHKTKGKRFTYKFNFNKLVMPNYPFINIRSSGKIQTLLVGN
# Summary of the method: as §1
sequence,measurement,setting,value
GCGAAT,binding signal,ELK1,"1.07 fold enrichment (6-mer frequency, TF over GST control)"
same,binding signal,GABPA,"1.05 fold enrichment (6-mer frequency, TF over GST control)"
same,binding signal,ERG,"1.08 fold enrichment (6-mer frequency, TF over GST control)"
same,binding signal,ELF1,"1.11 fold enrichment (6-mer frequency, TF over GST control)"
same,binding signal,EHF,"1.17 fold enrichment (6-mer frequency, TF over GST control)"
same,binding signal,SPIB,"1 fold enrichment (6-mer frequency, TF over GST control)"
same,binding signal,HSF1,"1.27 fold enrichment (6-mer frequency, TF over GST control)"
same,binding signal,ELF4,"1.02 fold enrichment (6-mer frequency, TF over GST control)"
same,binding signal,ELK4,"1.17 fold enrichment (6-mer frequency, TF over GST control)"
same,binding signal,ELF3,"1.12 fold enrichment (6-mer frequency, TF over GST control)"
same,binding signal,CRX,"1.08 fold enrichment (6-mer frequency, TF over GST control)"
same,binding signal,ETV1,"1.04 fold enrichment (6-mer frequency, TF over GST control)"
same,binding signal,ERF,"1.05 fold enrichment (6-mer frequency, TF over GST control)"
same,binding signal,ETV3L,"1.06 fold enrichment (6-mer frequency, TF over GST control)"
same,binding signal,SPDEF,"1.08 fold enrichment (6-mer frequency, TF over GST control)"
same,binding signal,ETV7,"1.04 fold enrichment (6-mer frequency, TF over GST control)"
same,binding signal,ELF5,"1.04 fold enrichment (6-mer frequency, TF over GST control)"
same,binding signal,ETV3,"1.07 fold enrichment (6-mer frequency, TF over GST control)"
